Measurements: the supplement of paper PMC12282887
± gives the standard deviation of the averaged measurements.

Legend:
Assay in all cases: promoter activity interaction Z-score (Lux/OD deviation from empty-vector control); higher = stronger promoter induction by the compound
[1] = system: E. coli BW25113 acrABp lux reporter
Summary of the method: (§1)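 At 37°C, E. coli BW25113 reporter cultures in 40 µl LB Lennox in 384-well plates were read for OD600 and luminescence every 30 min for 12 h. Windows were 0–8 h for wild type and 1–9 h for deletion strains, and wells under 10% of the median growth value were removed. The score is the Z-transformed residual of growth-normalised luminescence against a control fit.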

[2] = system: E. coli BW25113 ompFp lux reporter
Summary of the method: as §1

[3] = system: E. coli BW25113 robp lux reporter
Summary of the method: as §1

[4] = system: E. coli BW25113 soxSp lux reporter
Summary of the method: as §1

[5] = system: E. coli BW25113 tolCp lux reporter
Summary of the method: as §1

[6] = 0.64 µg/ml, genetic background: wild type
[7] = 0.64 µg/ml, genetic background: ΔmarA
[8] = 0.64 µg/ml, genetic background: Δrob
[9] = 0.64 µg/ml, genetic background: ΔsoxS
[10] = 1.3 µg/ml, genetic background: wild type
[11] = 1.3 µg/ml, genetic background: ΔmarA
[12] = 1.3 µg/ml, genetic background: Δrob
[13] = 1.3 µg/ml, genetic background: ΔsoxS
[14] = 2.6 µg/ml, genetic background: wild type
[15] = 2.6 µg/ml, genetic background: ΔmarA
[16] = 2.6 µg/ml, genetic background: Δrob
[17] = 2.6 µg/ml, genetic background: ΔsoxS
[18] = 5.1 µg/ml, genetic background: wild type
[19] = 5.1 µg/ml, genetic background: ΔmarA
[20] = 5.1 µg/ml, genetic background: Δrob
[21] = 5.1 µg/ml, genetic background: ΔsoxS

## C[n+]1ccc(-c2cc[n+](C)cc2)cc1 [Paraquat]
[1]; [6]
  promoter activity interaction Z-score: 0.0325 ± 0.07
[1]; [7]
  promoter activity interaction Z-score: 0.871 ± 1.1
[1]; [8]
  promoter activity interaction Z-score: 0.287 ± 0.14
[1]; [9]
  promoter activity interaction Z-score: -0.155 ± 0.38
[1]; [10]
  promoter activity interaction Z-score: -0.0426 ± 0.21
[1]; [11]
  promoter activity interaction Z-score: 0.412 ± 0.8
[1]; [12]
  promoter activity interaction Z-score: 0.484 ± 0.32
[1]; [13]
  promoter activity interaction Z-score: 0.177 ± 0.18
[1]; [14]
  promoter activity interaction Z-score: 0.406 ± 0.016
[1]; [15]
  promoter activity interaction Z-score: 0.865 ± 0.77
[1]; [16]
  promoter activity interaction Z-score: 0.362 ± 0.13
[1]; [17]
  promoter activity interaction Z-score: 0.148 ± 0.023
[1]; [18]
  promoter activity interaction Z-score: 0.966 ± 0.12
[1]; [19]
  promoter activity interaction Z-score: 0.0695 ± 0.017
[1]; [20]
  promoter activity interaction Z-score: 1.06 ± 0.54
[1]; [21]
  promoter activity interaction Z-score: 0.747 ± 0.85
[2]; [6]
  promoter activity interaction Z-score: 0.528 ± 0.083
[2]; [7]
  promoter activity interaction Z-score: 0.49 ± 0.27
[2]; [8]
  promoter activity interaction Z-score: 0.489 ± 0.56
[2]; [9]
  promoter activity interaction Z-score: 0.272 ± 0.36
[2]; [10]
  promoter activity interaction Z-score: 0.484 ± 0.34
[2]; [11]
  promoter activity interaction Z-score: 0.321 ± 0.0078
[2]; [12]
  promoter activity interaction Z-score: 0.81 ± 0.54
[2]; [13]
  promoter activity interaction Z-score: 0.308 ± 0.03
[2]; [14]
  promoter activity interaction Z-score: 0.864 ± 0.28
[2]; [15]
  promoter activity interaction Z-score: 0.472 ± 0.45
[2]; [16]
  promoter activity interaction Z-score: 1.09 ± 0.6
[2]; [17]
  promoter activity interaction Z-score: 0.514 ± 0.2
[2]; [18]
  promoter activity interaction Z-score: 1.34 ± 0.52
[2]; [19]
  promoter activity interaction Z-score: 0.867 ± 0.69
[2]; [20]
  promoter activity interaction Z-score: 1.96 ± 1.2
[2]; [21]
  promoter activity interaction Z-score: -2.03
[3]; [6]
  promoter activity interaction Z-score: -0.182 ± 0.091
[3]; [7]
  promoter activity interaction Z-score: 0.325 ± 0.15
[3]; [8]
  promoter activity interaction Z-score: 0.533 ± 0.16
[3]; [9]
  promoter activity interaction Z-score: 0.786 ± 0.081
[3]; [10]
  promoter activity interaction Z-score: 0.394 ± 0.0088
[3]; [11]
  promoter activity interaction Z-score: -0.0344 ± 0.25
[3]; [12]
  promoter activity interaction Z-score: 0.769 ± 0.054
[3]; [13]
  promoter activity interaction Z-score: 1.6 ± 0.18
[3]; [14]
  promoter activity interaction Z-score: 0.405 ± 0.13
[3]; [15]
  promoter activity interaction Z-score: -0.176 ± 0.36
[3]; [16]
  promoter activity interaction Z-score: -0.103 ± 0.18
[3]; [17]
  promoter activity interaction Z-score: 0.939 ± 0.087
[3]; [18]
  promoter activity interaction Z-score: -1.49 ± 0.031
[3]; [19]
  promoter activity interaction Z-score: -1.22 ± 0.88
[3]; [20]
  promoter activity interaction Z-score: -1.65 ± 0.29
[3]; [21]
  promoter activity interaction Z-score: -2.13
[4]; [6]
  promoter activity interaction Z-score: 2.83 ± 0.11
[4]; [7]
  promoter activity interaction Z-score: 2.9 ± 0.097
[4]; [8]
  promoter activity interaction Z-score: 3.15 ± 0.6
[4]; [9]
  promoter activity interaction Z-score: 3.26 ± 0.44
[4]; [10]
  promoter activity interaction Z-score: 4.46 ± 0.059
[4]; [11]
  promoter activity interaction Z-score: 4.28 ± 0.14
[4]; [12]
  promoter activity interaction Z-score: 5.3 ± 1.6
[4]; [13]
  promoter activity interaction Z-score: 4.33 ± 0.021
[4]; [14]
  promoter activity interaction Z-score: 6.809 ± 0.059
[4]; [15]
  promoter activity interaction Z-score: 7.02 ± 1.1
[4]; [16]
  promoter activity interaction Z-score: 7.7 ± 0.67
[4]; [17]
  promoter activity interaction Z-score: 5.69 ± 0.3
[4]; [18]
  promoter activity interaction Z-score: 13.3 ± 0.42
[4]; [19]
  promoter activity interaction Z-score: 13.9 ± 0.57
[4]; [20]
  promoter activity interaction Z-score: 13.2 ± 0.83
[4]; [21]
  promoter activity interaction Z-score: 7.48 ± 0.55
[5]; [6]
  promoter activity interaction Z-score: 0.284 ± 0.95
[5]; [7]
  promoter activity interaction Z-score: 0.749 ± 0.29
[5]; [8]
  promoter activity interaction Z-score: 0.775 ± 0.4
[5]; [9]
  promoter activity interaction Z-score: -0.838 ± 0.78
[5]; [10]
  promoter activity interaction Z-score: -0.11 ± 0.4
[5]; [11]
  promoter activity interaction Z-score: 1.44 ± 1.1
[5]; [12]
  promoter activity interaction Z-score: 0.62 ± 0.32
[5]; [13]
  promoter activity interaction Z-score: 0.0157 ± 0.29
[5]; [14]
  promoter activity interaction Z-score: 2.66 ± 0.41
[5]; [15]
  promoter activity interaction Z-score: 3 ± 0.23
[5]; [16]
  promoter activity interaction Z-score: 2.88 ± 0.087
[5]; [17]
  promoter activity interaction Z-score: -0.245 ± 1.2
[5]; [18]
  promoter activity interaction Z-score: 3.73 ± 0.21
[5]; [19]
  promoter activity interaction Z-score: 6.42 ± 0.38
[5]; [20]
  promoter activity interaction Z-score: 3.99 ± 0.79
[5]; [21]
  promoter activity interaction Z-score: -0.515 ± 0.099
